Experimental findings from the antibiotic and cytotoxicity screens of Wong et al. (2023) are described below.

The campaign covered roughly 39,000 compounds. About 3,300 (8.5%) were called active. This is one part of a sample in which actives are shown more often than they occur.

The subject of the test is HepG2. The test can be described thus: cytotoxicity call (relative viability < 0.9). Conditions: 10 µM.
In the case of `C[C@H](CO)N1C[C@H](C)[C@@H](CN(C)Cc2ccc(C(F)(F)F)cc2)Oc2ccc(NC(=O)C3CCCCC3)cc2CC1=O`, the cytotoxicity call was “inactive”.

For `CCc1nc2ccc(C(=O)Nc3cc(-c4ccccc4)ccc3OC)cn2c1N(CCN(C)C)CC1CC1`, the cytotoxicity call was “active”.

For the molecule `CN(C)c1nc2ncnc(N)c2[nH]1`, the cytotoxicity call was “inactive”.

Turning to `CC[C@@H](C)c1ccc(NC(=O)c2ccc(N(CC)CC)cc2)cc1`, the cytotoxicity call is “inactive”.

As to `CS(=O)(=O)N1C[C@H]2CN(C(=O)c3cnccn3)C[C@@H]2C1`, the cytotoxicity call is “inactive”.

With `COc1ccc(CN(C)C[C@@H]2OCCCC[C@H](C)Oc3ccc(NC(=O)Nc4ccc(OC)cc4)cc3C(=O)N([C@@H](C)CO)C[C@@H]2C)cc1`, the cytotoxicity call is “active”.

For `C[C@@H]1CN([C@H](C)CO)C(=O)c2cccc(NC(=O)Nc3ccc(C(F)(F)F)cc3)c2O[C@@H]1CN(C)C(=O)Nc1ccccc1`, the cytotoxicity call was “active”.

Consider `COc1ccc(S(=O)(=O)N(C)C[C@@H]2Oc3ccc(NS(=O)(=O)c4ccc(C)cc4)cc3CC(=O)N([C@H](C)CO)C[C@@H]2C)cc1`, for which the cytotoxicity call is “inactive”.

With `C#C[C@@]1(O)[C@@H](CO)O[C@@H](n2ccc(N)nc2=O)[C@@H]1O`, the cytotoxicity call is “active”.

On to `CC(=O)NCC(=O)N1Cc2nccn2C[C@H](Cn2nc(C)nc2C)C1`, for which the cytotoxicity call was “inactive”.

`C[C@@H]1CN([C@H](C)CO)C(=O)c2cccc(NC(=O)Nc3ccc(C(F)(F)F)cc3)c2O[C@H]1CN(C)Cc1ccc(Cl)c(Cl)c1`: the cytotoxicity call is “inactive”.

For the molecule `O=S(=O)(c1ccc(-n2cnnn2)cc1)N1CCNCC1`, the cytotoxicity call is “inactive”.

Consider `O=C(C[C@@H]1C[C@@H]2c3cc(NC(=O)c4ccc5c(c4)OCO5)ccc3O[C@@H]2[C@@H](CO)O1)NCCc1ccccc1`, for which the cytotoxicity call is “inactive”.

Take `C[C@H](CO)N1C[C@H](C)[C@H](CN(C)S(=O)(=O)c2cccs2)OCCCC[C@H](C)Oc2ccc(NC(=O)Cc3ccccc3)cc2C1=O`: the cytotoxicity call was “inactive”.

Take `COc1ccc(S(=O)(=O)N(C)C[C@@H]2OCCCC[C@@H](C)Oc3ccc(NS(=O)(=O)c4ccc(Cl)cc4)cc3C(=O)N([C@@H](C)CO)C[C@@H]2C)cc1`: the cytotoxicity call was “inactive”.

Regarding `CC(C)NC(=O)Nc1ccc2c(c1)C(=O)N([C@H](C)CO)C[C@H](C)[C@H](CN(C)S(=O)(=O)c1cccs1)O2`, the cytotoxicity call is “inactive”.

`CC(=O)[C@@]12C=CCC[C@@H]1C[C@@H](C(=O)Nc1c(C)cccc1Cl)N2C(=O)c1nc(C)oc1C(F)(F)F`: the cytotoxicity call was “inactive”.

As to `CN[C@H]1CC[C@@H](c2ccc(Cl)c(Cl)c2)c2ccccc21`, the cytotoxicity call was “active”.

As to `Cc1noc(C)c1NC(=O)Nc1ccc2c(c1)C(=O)N([C@@H](C)CO)C[C@@H](C)[C@H](CN(C)Cc1ccc(Cl)c(Cl)c1)OCCCC[C@@H](C)O2`, the cytotoxicity call was “active”.

Turning to `C[C@@H]1CN([C@H](C)CO)C(=O)c2cc(NS(=O)(=O)c3ccccc3)ccc2O[C@@H](C)CCCCO[C@@H]1CN(C)Cc1ccc(C(F)(F)F)cc1`, the cytotoxicity call is “inactive”.

Regarding `C[C@H]1CN([C@@H](C)CO)C(=O)CCCn2cc(nn2)CO[C@H]1CN(C)C(=O)Nc1ccccc1C(F)(F)F`, the cytotoxicity call was “inactive”.

`C[C@@H]1CCCCO[C@H](CN(C)Cc2ccc3c(c2)OCO3)[C@@H](C)CN([C@H](C)CO)C(=O)c2cc(NC(=O)Nc3ccccc3)ccc2O1`: the cytotoxicity call is “inactive”.

Consider `C[C@H]1CN([C@@H](C)CO)C(=O)c2cc(NC(=O)CCC(F)(F)F)ccc2O[C@H]1CN(C)Cc1ccc(-c2ccccc2)cc1`, for which the cytotoxicity call was “inactive”.

With `C[C@@H]1CCCCO[C@H](CN(C)Cc2ccc(C(F)(F)F)cc2)[C@@H](C)CN([C@@H](C)CO)C(=O)c2cc(NC(=O)Nc3ccc(F)cc3)ccc2O1`, the cytotoxicity call was “active”.

With `COc1ccc(CNC(=O)N(C)C[C@H]2OCc3ccccc3-c3c(n(C)c4ccccc34)C(=O)N([C@H](C)CO)C[C@@H]2C)cc1`, the cytotoxicity call is “inactive”.

On to `CC(C)[C@@H](CO)N1C(=O)[C@]2(C)[C@H]3C(=O)OCCC/C=C\[C@H]3O[C@]23C=CCN(c2ccc(Cl)cc2)C(=O)[C@@H]13`, for which the cytotoxicity call was “inactive”.

As for `Cc1ccc(S(=O)(=O)N(C)C[C@@H]2OCCCC[C@H](C)Oc3ccc(NS(=O)(=O)c4ccc(Cl)cc4)cc3C(=O)N([C@H](C)CO)C[C@H]2C)cc1`, the cytotoxicity call is “active”.

On to `C[C@H]1CN([C@@H](C)CO)C(=O)c2cccc(NC(=O)NC3CCCCC3)c2O[C@H]1CN(C)Cc1ccc(C(=O)Nc2ccccc2N)cc1`, for which the cytotoxicity call is “inactive”.

As for `O=C(Nc1cc(C(F)(F)F)cc(C(F)(F)F)c1)Nc1c(Br)cc(Br)cc1-c1nn[nH]n1`, the cytotoxicity call was “inactive”.

Take `COc1ccc(NC(=O)Nc2ccc3c(c2)C(=O)N([C@H](C)CO)C[C@@H](C)[C@@H](CN(C)S(C)(=O)=O)O3)cc1`: the cytotoxicity call is “inactive”.

Consider `O=C(C[C@@H]1CC[C@@H](NC(=O)CN2CCOCC2)[C@@H](CO)O1)NC1CCC1`, for which the cytotoxicity call is “inactive”.

With `C[C@H]1CCCCO[C@@H](CN(C)Cc2ccc(C(F)(F)F)cc2)[C@@H](C)CN([C@@H](C)CO)C(=O)c2cc(NS(=O)(=O)c3ccc(Cl)cc3)ccc2O1`, the cytotoxicity call was “inactive”.

As for `C[C@@H]1CCCCO[C@@H](CN(C)Cc2ccc(C(=O)O)cc2)[C@H](C)CN([C@H](C)CO)C(=O)c2cc(NC(=O)CCC(F)(F)F)ccc2O1`, the cytotoxicity call was “active”.

On to `C[C@@H]1CN([C@H](C)CO)C(=O)c2cccc(NS(C)(=O)=O)c2O[C@H]1CN(C)Cc1ccc(C(=O)Nc2ccccc2N)cc1`, for which the cytotoxicity call was “inactive”.

For `C=CC[C@H](CC(=O)N(CCO)Cc1ccccc1)C(=O)NC[C@H](OC(=O)[C@@H](CC=C)Cc1ccc(F)cc1)c1ccccc1`, the cytotoxicity call was “inactive”.

As to `C[C@@H]1CN([C@H](C)CO)C(=O)c2cc(NC(=O)CCCCCC(=O)Nc3ccccc3N)ccc2O[C@H]1CN(C)C(=O)Nc1ccc(C(F)(F)F)cc1`, the cytotoxicity call was “inactive”.

Consider `C=CC[C@H](CC(=O)N[C@@H](CO)Cc1ccccc1)C(=O)N[C@@H](COC(=O)[C@@H](CC=C)Cc1ccc(F)cc1)Cc1ccccc1`, for which the cytotoxicity call was “inactive”.

In the case of `C[C@@H]1CN([C@H](C)CO)C(=O)c2cccc(NC(=O)c3nc4ccccc4s3)c2O[C@@H]1CN(C)Cc1ccc(Oc2ccccc2)cc1`, the cytotoxicity call was “inactive”.

`COc1ccc(NC(=O)N(C)C[C@H]2OCCCC[C@@H](C)Oc3ccc(NS(=O)(=O)c4ccc(C)cc4)cc3C(=O)N([C@@H](C)CO)C[C@@H]2C)cc1`: the cytotoxicity call was “inactive”.

Take `C[C@H]1CN([C@@H](C)CO)C(=O)c2cccc(NS(C)(=O)=O)c2O[C@@H]1CN(C)C(=O)Nc1ccc(F)cc1`: the cytotoxicity call is “inactive”.

On to `COc1ccc(-c2cnc3c(c2)C(=O)N([C@H](C)CO)C[C@@H](C)[C@H](CN(C)C(=O)Cc2ccccn2)O3)cc1`, for which the cytotoxicity call was “inactive”.

With `C[C@@H]1CCCCO[C@@H](CN(C)Cc2ccc(C(F)(F)F)cc2)[C@H](C)CN([C@@H](C)CO)C(=O)c2cc(NC(=O)Nc3ccc4c(c3)OCO4)ccc2O1`, the cytotoxicity call was “active”.

Take `C[C@H](CO)N1C[C@H](C)[C@@H](CN(C)C(=O)Nc2ccc(C(F)(F)F)cc2)Oc2ccc(NC(=O)Nc3ccc(C(F)(F)F)cc3)cc2CC1=O`: the cytotoxicity call was “active”.
